Source: PubChem
Hits are enriched below; roughly 0.43% of the tested compounds scored in any of these assays.
Tb PFK inh – T. brucei PFK enzyme inhibition; actives 0.17% (n = 330,000); AID 485367; T. brucei PFK, ADP-Glo luminescence; O15648; Potency, µM (doses to about 57.5 µM), for the others: at the top dose activity, negative = inhibition, actives largely listed as inhibitors; active means well fitted inhibition curve with a large enough effect; inconclusive means small, poorly fitted or top-dose-only effect, or effect the other way;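 further: potency means the concentration at half of the fitted maximal effect; 0% = uninhibited 1x PFK enzyme wells and -100% = no-enzyme wells; nearly all actives have a fitted effect of over 60% in size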
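PFK 1.25 nM, F6P 0.5 mM, ATP 0.1 mM, 0.1 M TEA pH 8.0, 5 mM MgCl2, 0.01% Tween20, 0.1% BSA; 45 min RT. ADP-Glo readout. qHTS titration up to 57 uM; curves fitted, compounds curve-classed.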
Menin-MLL FL inh – displaces fluorescein MLL peptide from human menin; 290,000 tested, under 10 active; Fluorescence polarization, fluorescein-MLL peptide displacement from menin; FP activity change, % at 61.4 µM; active means well fitted curve in the direction sought with a large enough effect in the polarisation, not every such curve was filed as active; inconclusive means small, poorly fitted or top-dose-only effect, or effect the other way, or a change in a side signal; inactive means no such curve, though single readings can be large or run the other way; the % refers to the polarisation; further: % of control where 0% means no effect
MLL CXXC-DNA inh – blocks binding of human MLL CXXC domain to DNA | Q03164 | MLL-CXXC / FITC-HOXA9 DNA fluorescence polarization | Potency, µM (top dose mostly 115 µM), without a hit: top-dose activity change, negative = inhibition, usual class: inhibitors | actives 0.037% (n = 290,000); active means well fitted inhibition curve with a large enough effect in the polarisation, with a control signal flat, not every such curve was filed as active; inconclusive means small, poorly fitted or top-dose-only effect, or effect the other way, or a change in a side signal; inactive means no such curve, though single readings can be large or run the other way; the % refers to the polarisation; further: potency means the concentration at half of the fitted maximal effect
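Fluorescence polarization: 7 uM MLL-CXXC (stock) preincubated 5 min with compounds, then 50 nM fluorescein-HOX-A9 DNA (stock) added; 30 min ambient. Buffer 50 mM Tris-HCl pH 7.5, 50 mM NaCl, 1 mM DTT, 0.05% BSA.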
Menin MLL FP TR – inhibitors of human menin-MLL interaction, mutant MLL peptide. O00255. Menin + Texas Red MLL mutant peptide, fluorescence polarization. Potency, µM (top dose mostly 61.6 µM), for the others: at the highest dose FP activity change, negative = inhibition, hits mostly inhibitors. actives 0.23% (n = 270,000). AID 1768; active means well fitted inhibition curve with a large enough effect in the polarisation, with a control signal flat, not every such curve was filed as active; inconclusive means small, poorly fitted or top-dose-only effect, or effect the other way, or a change in a side signal; inactive means no such curve, though single readings can be large or run the other way; the % refers to the polarisation; further: potency means the concentration at half of the fitted maximal effect; % of control where 0% means no effect
RGS12 GoLoco inh – RGS12 GoLoco-Gai1 interaction inhibition. actives 0.44% (n = 230,000). Gai1:RGS12 GoLoco peptide FP, rhodamine, 10 min. Potency, µM (highest dose often 61.6 µM), inactives show top-dose activity, negative = inhibition, usual class: inhibitors; active means well fitted inhibition curve with a large enough effect, not every such curve was filed as active; inactive means no such curve, though single readings can be large or run the other way; further: potency means the concentration at half of the fitted maximal effect; on the % scale 0 is the no-effect control and ±100 the full control effect; nearly all actives have a fitted effect of over 30% in size
* = called active by the depositor; ! = not confirmed by another sample; [ ] = another dose, or the depositor's remark.

Cc1cc(-c2nnc(SCC(=O)Nc3nc(-c4ccc(Cl)cc4)cs3)o2)no1 was read as Tb PFK inh inconclusive, Menin-MLL FL inh 4, MLL CXXC-DNA inh -3% and RGS12 GoLoco inh 10%.
For O=C(NCCc1ccncc1)c1ccc2nc(Cc3cccc(Cl)c3)oc2c1 the results were Tb PFK inh -1% and MLL CXXC-DNA inh 2%.
For CNc1ncc(C(=O)c2ccc(Cl)c(Cl)c2)s1 the results were Tb PFK inh 2%, Menin-MLL FL inh 0, MLL CXXC-DNA inh 8%, Menin MLL FP TR 4% and RGS12 GoLoco inh -3%.
Screening COc1cccc(-c2nnc3n2N=C(c2ccc(OC)cc2OC)CS3)c1 returned Menin-MLL FL inh 4 and Menin MLL FP TR inconclusive.
For CCCCCCCC/C=C\CCCCCCCC(N)=O the results were Menin-MLL FL inh -6, Menin MLL FP TR inconclusive and RGS12 GoLoco inh 22µM*!.
Cc1ccc(N=Nc2[nH]c3ccccc3c2O)cc1 was read as Tb PFK inh 0%, Menin-MLL FL inh inconclusive, MLL CXXC-DNA inh inconclusive, Menin MLL FP TR -4% and RGS12 GoLoco inh 13µM*.
CCOC(=O)N1CCC(N(C(=O)Nc2ccc(Cl)c(Cl)c2)C(C)CC)CC1 (configuration not stated) was read as Tb PFK inh 24µM*, Menin-MLL FL inh -2, MLL CXXC-DNA inh 2%, Menin MLL FP TR -8% and RGS12 GoLoco inh 10%.
Screening C[n+]1ccc(-c2ccncc2)cc1 returned Tb PFK inh 2%, Menin-MLL FL inh 2, MLL CXXC-DNA inh 1%, Menin MLL FP TR 2% and RGS12 GoLoco inh 10µM*.
For CCN(c1ccc(NC(=O)COC(=O)c2cccs2)cc1)C(C)C the results were Tb PFK inh -4%, Menin-MLL FL inh 3, MLL CXXC-DNA inh -2%, Menin MLL FP TR 1% and RGS12 GoLoco inh -19%.
`CCn1c(CSc2nnc(-c3ccncc3)n2C)nc2cc(C(=O)O)ccc21` gave Tb PFK inh -3%, Menin-MLL FL inh -16, MLL CXXC-DNA inh -25% and RGS12 GoLoco inh 14µM*.
Screening Cc1ccccc1CS(=O)(=O)c1nnc([C@H](Cc2ccccc2)NC(=O)OC(C)(C)C)o1 returned Tb PFK inh -5%, Menin-MLL FL inh 2, MLL CXXC-DNA inh -15%, Menin MLL FP TR -6% and RGS12 GoLoco inh -17%.
COc1ccc(C(=O)OCC[N+]2(C)CCCCC2)cc1 was read as Tb PFK inh -3%, Menin-MLL FL inh 1, MLL CXXC-DNA inh -2%, Menin MLL FP TR -7% and RGS12 GoLoco inh 13µM*.
`Cn1c[n+](C)cc1C(O)c1ccccc1` (configuration not stated) gave Tb PFK inh 0%, Menin-MLL FL inh 1, MLL CXXC-DNA inh -3%, Menin MLL FP TR 4% and RGS12 GoLoco inh 14µM*.
Screening CC(C)(C)Nc1oc(-c2ccccc2)nc1-c1ccc(C(F)(F)F)cc1 returned Menin-MLL FL inh -3, Menin MLL FP TR 3% and RGS12 GoLoco inh 1%.
Screening CCCCS(=O)(=O)N1C2=NC(C(=O)OC)=C(C(=O)OC)[C@@H]3Nc4ccccc4[C@]23C[C@H]1C(=O)OC returned Menin-MLL FL inh 7[11.7 µM], Menin MLL FP TR -8%[11.7 µM] and RGS12 GoLoco inh -2%[14.2 µM].
CC(=O)c1ccc2c(c1)OCO2 was read as Tb PFK inh -5%, Menin-MLL FL inh -1, MLL CXXC-DNA inh 0%, Menin MLL FP TR -21% and RGS12 GoLoco inh 0%.
`CCNC(=O)[C@@H]1CCCN1C(=O)[C@H](CCCN=C(N)N)NC(=O)[C@H](CC(C)C)NC(=O)[C@@H](Cc1c[nH]c2ccccc12)NC(=O)[C@H](Cc1ccc(O)cc1)NC(=O)[C@H](CO)NC(=O)[C@H](Cc1c[nH]c2ccccc12)NC(=O)[C@H](Cc1cnc[nH]1)NC(=O)[C@@H]1CCC(=O)N1` gave Menin-MLL FL inh -1, MLL CXXC-DNA inh 2% and Menin MLL FP TR -19%.
Screening Cc1cc(C)cc(-n2nnnc2SCC(=O)Nc2nc(-c3ccc(Cl)cc3)cs2)c1 returned Tb PFK inh -6%, Menin-MLL FL inh 6, MLL CXXC-DNA inh -4%, Menin MLL FP TR 28µM* and RGS12 GoLoco inh 5%.
`CCSC1=NC(=O)/C(=C2/C=Cc3ccccc3N2CC)S1` gave Tb PFK inh -2%, Menin-MLL FL inh 14, MLL CXXC-DNA inh -4%, Menin MLL FP TR inconclusive and RGS12 GoLoco inh 1.3µM*.
O=C(c1ccc(Cl)c(Cl)c1)c1cnc(Nc2ccccc2)s1 was read as Tb PFK inh -4%, Menin-MLL FL inh 2, MLL CXXC-DNA inh 7%, Menin MLL FP TR 22µM* and RGS12 GoLoco inh -12%.
Screening Cn1c2cc(B(O)O)sc2c2cnn(Cc3c(F)cccc3Cl)c(=O)c21 returned Tb PFK inh -7%.
Screening CC[C@@H](C(=O)[C@@H](C)[C@@H](O)[C@H](C)CCc1ccc(C)c(O)c1C(=O)O)C1O[C@](CC)(C2CC[C@](O)(CC)[C@H](C)O2)C[C@@H]1C (some centres not stated) returned Menin-MLL FL inh 2 and Menin MLL FP TR 14%.
For Nc1c(Br)cc(Br)cc1CNC1CCC(O)CC1 (configuration not stated) the results were Tb PFK inh -17%, Menin-MLL FL inh -2, MLL CXXC-DNA inh 8%, Menin MLL FP TR -2% and RGS12 GoLoco inh 20µM*!.
For CCOC(=O)/C(C#N)=C/C=C1\C=Cc2ccccc2N1CC the results were Tb PFK inh 0%, Menin-MLL FL inh inconclusive, MLL CXXC-DNA inh 177%, Menin MLL FP TR 25µM* and RGS12 GoLoco inh 108%.
`CCCC[C@@H](C=O)NC(=O)[C@H](CC(C)C)NC(=O)OCc1ccccc1` gave RGS12 GoLoco inh -1%.
`C/C(=N\NC(=O)c1cc2ccccc2cc1O)c1cc2ccccc2o1` gave Tb PFK inh 2%, Menin-MLL FL inh 6, MLL CXXC-DNA inh -1% and RGS12 GoLoco inh 25µM*.
For COc1ccc(-c2csc(NC(=O)CSc3nnnn3C)n2)cc1OC the results were Tb PFK inh -3%.
For O=c1cnc2cnc(N3CCNCC3)nc2n1Cc1ccc(F)cc1 the results were Menin-MLL FL inh 12, Menin MLL FP TR 1% and RGS12 GoLoco inh 8.9µM*.
Screening CN(C)[C@@H]1C(=O)C(C(N)=O)=C(O)[C@]2(O)C(=O)C3=C(O)c4c(O)cccc4[C@@](C)(O)[C@H]3[C@H](O)[C@@H]12 returned Menin-MLL FL inh inconclusive, Menin MLL FP TR 5%[24.8 µM] and RGS12 GoLoco inh 5.6µM*.
For CC(C)CO/N=C1/C[C@@H](O)[C@@H](O)[C@@H]2[C@@H]3C(=O)N(C[C@@H]4CCCO4)C(=O)[C@H]3CC[C@H]12 the results were Menin-MLL FL inh -5[11.7 µM] and Menin MLL FP TR 21%[11.7 µM].
CCCCCC(N)=O was read as Tb PFK inh -8%, Menin-MLL FL inh 1, MLL CXXC-DNA inh -8%, Menin MLL FP TR -2% and RGS12 GoLoco inh -9%.
For Cc1ccc(/C=C2/SC(=S)N(C3CCCCC3)C2=O)o1 the results were Tb PFK inh 0%, Menin-MLL FL inh inconclusive, MLL CXXC-DNA inh 43% and Menin MLL FP TR inconclusive.
For C/C1=C\[C@@H](O)C(C(C)C)C(OC(=O)c2ccc(O)cc2)C/C(C)=C/CC1 (some centres not stated) the results were Menin-MLL FL inh 5 and Menin MLL FP TR 17%.
